In PubChem BioAssay (Tox21) one finds Potency, outcome and activity change, positive = activation data, which are given here for six compounds.

The structures appear in SMILES notation. “And” between values parts separate entries of the source, which are not always exact repeats. Equal entries are not always repeated. Results filed as inconclusive are left out. A structure can be active in one record and inactive in another. The source made the active and inactive calls. Unless noted, the call rests on the fitted dose curve; in most records, active means well fitted curve in the direction sought with a large enough effect in the repeat runs; inconclusive means weak or mixed curves; inactive means no such curve, though single readings can be large; an effect the other way counts as inactive or inconclusive.

Assay [1] is described as follows: qHTS assay to identify small molecule antagonists of the estrogen related receptor (ERR) signaling pathway from Tox21 library - cell viability counter screen (AID 1224834). Further: nearly all actives have a fitted effect of over 30% in size. In a few lines: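 In this quantitative HTS format, ERR cells receive compounds in DMSO and are incubated for 17.5 h at 37 C. Live-cell protease activity is then detected with CellTiter-Fluor.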
In general terms: In qHTS, concentration-response curves come from the screen itself.

Assay [2] addresses Luciferin 4-monooxygenase (Photinus pyralis) (UniProt P08659). The experiment in a line: qHTS assay to identify small molecule inhibitors of firefly luciferase (AID 1224835). Further: nearly all actives have a fitted effect of over 25% in size. Further: potency means the concentration at half of the fitted maximal effect. In a few lines: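 Biochemical qHTS: compounds run as interplate titrations against purified firefly enzyme, with D-luciferin and ATP each at its KM concentration. Light output recorded by CCD imaging.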
Assay [3] is described as follows: qHTS assay to identify small molecule agonists of the constitutive androstane receptor (CAR) signaling pathway - cell viability counter screen (AID 1224836). Further: nearly all actives have a fitted effect of over 45% in size. Put shortly: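 HepG2-CYP2B6-hCAR, 2500 cells/well, 4 h pre-incubation; cpd 15 conc + PK11195 0.75 uM final; 23 h, 37 C/5% CO2; CellTiter-Fluor, fluorescence.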
A short description of assay [4]: qHTS assay to identify small molecule antagonists of the estrogen related receptor signaling pathway with the pleiotropic PPARgamma coactivator (PGC) from Tox21 10K library - cell viability counter screen (AID 1224840; active means well fitted cell-killing curve with a large enough effect in the repeat runs, not every such curve was filed as active; further: nearly all actives have a fitted effect of over 40% in size). Put shortly: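 Viability counter screen, PGC/ERR cells: 17.5 h compound exposure at 37 C, CellTiter-Fluor fluorescence endpoint.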
Assay [5] can be described thus: qHTS assay to identify small molecule agonists of the hypoxia (HIF-1) signaling pathway - cell viability counter screen (AID 1224844; calls by dose curve; further: nearly all actives have a fitted effect of over 50% in size; further: potency means the concentration at half of the fitted maximal effect). In a few lines:
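Same wells as the HIF-1 reporter screen; ME-180 cells carrying HRE-bla, 17 hr treatment at 37C; CellTiter-Glo luminescence read after 30 min at room temperature.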

A short description of assay [6]: qHTS assay to identify small molecule agonists of H2AX - cell viability counter screen (AID 1224847; calls by dose curve; further: top concentration of the series differs between compounds; nearly all actives have a fitted effect of over 30% in size). In a few lines:
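Cells plated first: CHO-K1, 1000 per well in 10% FBS medium, incubated overnight at 37C. Then 15-point compound titration added (final DMSO 0.76%) for 3 hr. Finally CellTiter-Glo added and luminescence read.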

Assay [7] is described as follows: qHTS RealTime-Glo MT Cell Viability Assay in HepG2 cells - 24 hour (AID 1224867). Further: nearly all actives have a fitted effect of over 50% in size. Put shortly:
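HepG2 suspension premixed with RealTime-Glo reagents is plated at 600 cells per well and left 5 h at 37 C/5% CO2. Compounds in DMSO then go in, and bioluminescence reflecting viable cell number is recorded over 40 h.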

Assay [8] can be described thus: qHTS RealTime-Glo MT Cell Viability Assay in HEK293 cells - 32 hour (AID 1224868). Further: top concentration of the series differs between compounds; nearly all actives have a fitted effect of over 50% in size. Put shortly: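 Reads taken at 0, 8, 16, 24, 32 and 40 h from the same wells. HEK293 cells (600/well) carried RealTime-Glo reagents from seeding, with compound added after a 5 h settle at 37 C.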
Assay [9] in a line: A CellTox Green Cytotoxicity Assay to monitor cytotoxicity in HEK293 cells - 0 hour (AID 1224869). Further: nearly all actives have a fitted effect of over 50% in size. Put shortly:
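Homogeneous no-lysis format: HEK293 cell suspension mixed with CellTox Green reagent, seeded, incubated 5 h at 37 C/5% CO2, then dosed by pintool with compound in DMSO.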

Assay [10] can be described thus: qHTS RealTime-Glo MT Cell Viability Assay in HepG2 cells - 40 hour (AID 1224870). Further: nearly all actives have a fitted effect of over 50% in size. Put shortly: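 HepG2 cells (600/well) mixed with RealTime-Glo MT reagent, settled 5 h at 37 C/5% CO2 before compound addition. Nonlytic NanoLuc luminescence from viable-cell prosubstrate reduction read repeatedly during 40 h treatment at 37 C.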
Assay [11] has as its target Nuclear receptor subfamily 1 group I member 3 (Homo sapiens) (UniProt Q14994). Nature of the assay: qHTS assay to identify small molecule antagonists of the constitutive androstane receptor (CAR) signaling pathway (AID 1224838). Further: nearly all actives have a fitted effect of over 40% in size. In a few lines:
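CITCO-stimulated (50 nM final) HepG2 cells stably transfected with hCAR and CYP2B6-2.2kb luciferase were exposed to compounds at 15 concentrations for 24 h at 37 C/5% CO2. A luciferase reagent was added and luminescence recorded after 30 min.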

Assay [12] is described as follows: qHTS assay to identify small molecule antagonists of the estrogen related receptor signaling pathway with the pleiotropic PPARgamma coactivator (PGC) from Tox21 10K library (AID 1224841; call rule not given here; further: potency means the concentration at half of the fitted maximal effect). Put shortly: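 In the PGC/ERR line, DMSO solutions of test chemicals are pin-delivered to 2,000 cells/well six hours after dispensing. Following eighteen hours' incubation, One-Glo reagent is added and luminescence recorded.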

Assay [13] can be described thus: qHTS assay to identify small molecule agonists of the estrogen related receptor signaling pathway with the pleiotropic PPARgamma coactivator (PGC) from Tox21 10K library (AID 1224842). Further: nearly all actives have a fitted effect of over 15% in size. Put shortly: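 PGC/ERR reporter cell line, 2,000 cells per well, incubated 6 h at 37 C before 23 nL compound in DMSO was added. After 18 h at 37 C, One-Glo luminescence read following 30 min at room temperature.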

Assay [14] deals with Thyrotropin receptor (Homo sapiens) (UniProt P16473). The experiment in a line: qHTS assay to identify small molecule agonists of the thyroid stimulating hormone receptor (TSHR) signaling pathway (AID 1224843; calls by dose curve; further: nearly all actives have a fitted effect of over 45% in size). In a few lines:
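Agonist-mode screen: TSHR HEK293 cells received test chemicals for half an hour at room temperature, then HTRF cAMP detection reagents for one hour prior to fluorescence measurement. Each chemical ran as a 15-concentration series, triplicated.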

The nature of assay [15]: qHTS assay to identify small molecule agonists of H2AX (AID 1224845; active means well fitted activation curve with a large enough effect in the signal ratio in the repeat runs, not every such curve was filed as active; the % refers to the signal ratio; further: potency means the concentration at half of the fitted maximal effect). Put shortly:
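Wild-type CHO-K1 cells, plated overnight, exposed 3hr at 37C to 15 concentrations (0.76% DMSO final). Lysed, then HTRF anti-pH2AX (S139) cryptate and anti-H2AX-d2 antibodies, 24 hr room temperature; 665/620 nm emission read.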

A short description of assay [16]: qHTS assay to identify small molecule agonists of the hypoxia (HIF-1) signaling pathway (AID 1224846; active means well fitted activation curve with a large enough effect in the signal ratio in the repeat runs, not every such curve was filed as active; the % refers to the signal ratio). Put shortly:
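In ME-180 cells bearing an HRE-bla construct, 17 h treatment with DMSO-dissolved compounds at 37C was followed by CCF4-AM loading to quantify reporter induction.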

The nature of assay [17]: qHTS assay to identify small molecule antagonists of the estrogen related receptor (ERR) signaling pathway from Tox21 library (AID 1224848). Further: nearly all actives have a fitted effect of over 50% in size. In a few lines: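 Quantitative high-throughput format: ERR reporter cells (2,000/well) pre-incubated 6 h, treated 18 h at 37 C with compounds in DMSO alongside positive and negative controls, then read by ONE-Glo luminescence.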
Assay [18] in a line: qHTS assay to identify small molecule agonists of the estrogen related receptor (ERR) signaling pathway from Tox21 library (AID 1224849; calls by dose curve; further: nearly all actives have a fitted effect of over 15% in size). Conditions: ERR reporter cell line, ONE-Glo luciferase, 18 h; at 92.4 µM (top of the series). In a few lines:
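Reporter cells (ERR, NTP source) treated with Tox21 10K compounds 18 h, 37 C. Readout: ONE-Glo luminescence, 30 min RT.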

Assay [19] can be described thus: qHTS assay to identify small molecule antagonists of the constitutive androstane receptor (CAR) signaling pathway - cell viability counter screen (AID 1224837). Further: nearly all actives have a fitted effect of over 45% in size. Put shortly:
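In quantitative HTS format, compounds at 15 concentrations were applied to HepG2 cells double-transfected with hCAR and CYP2B6-2.2kb under 50 nM CITCO stimulation; live-cell protease activity was read after 23 hr via CellTiter-Fluor.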

Assay [20] addresses Nuclear receptor subfamily 1 group I member 3 (Homo sapiens) (UniProt Q14994). Nature of the assay: qHTS assay to identify small molecule agonists of the constitutive androstane receptor (CAR) signaling pathway (AID 1224839).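 Further: HepG2 cells stably carrying human CAR and a CYP2B6 luciferase reporter; nearly all actives have a fitted effect of over 15% in size.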 In a few lines:
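HepG2-CYP2B6-hCAR cells, 2500/well, 4 h pre-incubation; compounds 15 conc.; PK11195 0.75 uM final; 24 h, 37 C/5% CO2; ONE-Glo luciferase read.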
On the % scale 0 is the no-effect control and ±100 the full control effect.

Sequence of Nuclear receptor subfamily 1 group I member 3 (Homo sapiens) (Q14994 whole entry, looked up): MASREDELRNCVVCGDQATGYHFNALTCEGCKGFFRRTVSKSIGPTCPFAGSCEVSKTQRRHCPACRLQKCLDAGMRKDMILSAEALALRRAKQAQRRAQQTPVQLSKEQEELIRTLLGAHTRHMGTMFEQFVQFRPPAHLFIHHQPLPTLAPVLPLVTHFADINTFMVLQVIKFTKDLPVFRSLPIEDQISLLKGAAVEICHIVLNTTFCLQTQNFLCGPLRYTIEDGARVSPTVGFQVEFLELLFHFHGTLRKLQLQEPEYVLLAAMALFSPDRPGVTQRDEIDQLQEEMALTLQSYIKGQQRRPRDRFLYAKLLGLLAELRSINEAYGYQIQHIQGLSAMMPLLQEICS
Sequence of Luciferin 4-monooxygenase (Photinus pyralis) (P08659 whole entry, looked up): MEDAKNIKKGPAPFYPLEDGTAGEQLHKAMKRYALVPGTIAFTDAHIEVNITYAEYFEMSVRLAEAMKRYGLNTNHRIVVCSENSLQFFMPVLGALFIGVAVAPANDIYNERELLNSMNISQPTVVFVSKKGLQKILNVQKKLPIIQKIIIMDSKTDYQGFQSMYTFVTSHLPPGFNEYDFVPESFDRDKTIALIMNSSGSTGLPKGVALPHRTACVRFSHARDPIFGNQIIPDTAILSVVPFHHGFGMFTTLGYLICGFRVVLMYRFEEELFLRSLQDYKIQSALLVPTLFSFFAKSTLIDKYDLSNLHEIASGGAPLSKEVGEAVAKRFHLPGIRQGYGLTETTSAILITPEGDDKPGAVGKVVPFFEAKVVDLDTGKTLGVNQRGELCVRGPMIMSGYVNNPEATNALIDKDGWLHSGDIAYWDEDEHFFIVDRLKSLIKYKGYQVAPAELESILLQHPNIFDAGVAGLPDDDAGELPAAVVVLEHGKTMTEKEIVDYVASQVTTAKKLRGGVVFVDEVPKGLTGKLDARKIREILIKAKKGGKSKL
Sequence of Thyrotropin receptor (Homo sapiens) (P16473 whole entry, looked up): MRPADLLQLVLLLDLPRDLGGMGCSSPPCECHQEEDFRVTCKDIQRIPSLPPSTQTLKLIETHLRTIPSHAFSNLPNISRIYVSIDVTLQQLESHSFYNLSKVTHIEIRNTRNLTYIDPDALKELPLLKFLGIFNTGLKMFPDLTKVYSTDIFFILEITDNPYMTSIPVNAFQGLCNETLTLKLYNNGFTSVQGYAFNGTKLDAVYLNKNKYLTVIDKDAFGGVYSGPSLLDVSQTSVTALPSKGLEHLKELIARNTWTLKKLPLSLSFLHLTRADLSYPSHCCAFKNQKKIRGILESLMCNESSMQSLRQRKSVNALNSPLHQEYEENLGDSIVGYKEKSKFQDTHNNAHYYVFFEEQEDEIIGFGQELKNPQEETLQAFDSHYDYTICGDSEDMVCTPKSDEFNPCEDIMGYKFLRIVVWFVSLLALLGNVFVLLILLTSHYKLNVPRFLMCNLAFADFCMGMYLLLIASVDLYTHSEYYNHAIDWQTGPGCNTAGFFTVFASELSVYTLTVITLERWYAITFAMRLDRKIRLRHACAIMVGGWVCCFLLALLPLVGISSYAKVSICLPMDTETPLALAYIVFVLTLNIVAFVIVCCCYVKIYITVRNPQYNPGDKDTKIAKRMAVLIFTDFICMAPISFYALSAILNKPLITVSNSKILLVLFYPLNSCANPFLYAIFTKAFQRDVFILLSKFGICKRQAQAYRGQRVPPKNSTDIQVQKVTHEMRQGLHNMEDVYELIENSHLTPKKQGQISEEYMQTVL

Take `NC[C@H](O)c1ccc(O)c(O)c1`: the Potency result in [1], in assay [2], in assay [3], in assay [4], in assay [5] and in assay [6] was “inactive” throughout. In addition, the Potency result in assay [7], in assay [8], in assay [9] and in assay [10] was “inactive” throughout.
`ClC/C=C/CCl`: the Potency entry in assay [1], in assay [2], in assay [3], in assay [11], in assay [4] and in assay [12] was “inactive” throughout. The Potency entry in assay [13], in assay [14], in [5], in assay [15], in assay [6] and in assay [17] was “inactive” throughout. The Potency result in assay [7], in assay [8], in [9] and in [10] was “inactive” throughout. Moreover, the call in assay [16] was inactive. The activity change, positive = activation in assay [18] is -1.09% (inactive) and 0.131% (inactive).
As to `O=C(O)CCCCCCCCCCCC(=O)O`, the Potency entry in assay [1], in [2], in assay [3], in [4], in assay [13] and in assay [14] was “inactive” each time. Further, the Potency entry in assay [6], in [17], in [7], in assay [8], in assay [9] and in assay [10] was “inactive” throughout. Moreover, the Potency in assay [12] is 60.1 µM (active) and inactive; in assay [5] it was 48.2 µM (active) and inactive; in [15] it was 111 µM (active) and inactive. In addition, the call in [16] was inactive. The activity change, positive = activation in assay [18] was -2.27% (inactive).
`CC(=O)Nc1ccc2c(c1)Cc1cc(NC(C)=O)ccc1-2`: the Potency entry in assay [1], in [2], in assay [3], in [11], in assay [4] and in [14] was “inactive” in each case. Moreover, the Potency result in assay [5], in [15], in assay [6], in [7], in [8] and in [9] was “inactive” throughout. The Potency result in assay [10] is “inactive”. Further, the call in assay [16] was inactive.
For `c1ccc2c(c1)ccc1ncccc12`, the Potency result in assay [1], in assay [3], in [11], in assay [4], in assay [12] and in [13] was “inactive” each time. Further, the Potency entry in assay [14], in assay [5], in assay [15], in [6], in [17] and in assay [7] was “inactive” in each case. The Potency result in assay [8], in assay [9] and in assay [10] was “inactive” in each case. The Potency in assay [2] was 62.8 µM (active) and 35.6 µM (active). The outcome in [16] was inactive. Also, the activity change, positive = activation in [18] was -5.44% (inactive).
On to `Oc1c(Cl)ccc(Cl)c1Cl`, for which the Potency entry in assay [1], in [2], in assay [19], in assay [11], in assay [20] and in [4] was “inactive” each time. Also, the Potency entry in assay [12], in [13], in assay [5], in assay [15], in [6] and in assay [17] was “inactive” each time. The Potency result in assay [7], in assay [8], in assay [9] and in assay [10] was “inactive” each time. Further, the compound was called inactive in assay [16]. Besides, the activity change, positive = activation in assay [18] was 1.41% (inactive) and -6.03% (inactive).
